Results reported in PubChem BioAssay (NCATS).
Records with an inconclusive call do not appear. The list shows a part of the results. A call without a number means that no potency is given here. Active and inactive are the calls of the source. The call rests on the fitted dose curve; in most records, active means well fitted inhibition curve with a large enough effect; inconclusive means small, poorly fitted or top-dose-only effect; inactive means no such curve, though single readings can be large or run the other way.

What was measured:
[1] = molecular target: Tumor susceptibility gene 101 protein (Homo sapiens) (UniProt Q99816); experiment: qHTS Assay for Iinhibitors of HIV-1 Budding by Blocking the Interaction of PTAP/TSG101: Hit Validation (AID 651600); conditions: PTAP peptide/TSG101 UEV interaction, biochemical assay; series mostly up to 57.5 µM; further: nearly all actives have a fitted effect of over 70% in size
Sequence of Tumor susceptibility gene 101 protein (Homo sapiens) (Q99816 whole entry, looked up, the tested form may be a part): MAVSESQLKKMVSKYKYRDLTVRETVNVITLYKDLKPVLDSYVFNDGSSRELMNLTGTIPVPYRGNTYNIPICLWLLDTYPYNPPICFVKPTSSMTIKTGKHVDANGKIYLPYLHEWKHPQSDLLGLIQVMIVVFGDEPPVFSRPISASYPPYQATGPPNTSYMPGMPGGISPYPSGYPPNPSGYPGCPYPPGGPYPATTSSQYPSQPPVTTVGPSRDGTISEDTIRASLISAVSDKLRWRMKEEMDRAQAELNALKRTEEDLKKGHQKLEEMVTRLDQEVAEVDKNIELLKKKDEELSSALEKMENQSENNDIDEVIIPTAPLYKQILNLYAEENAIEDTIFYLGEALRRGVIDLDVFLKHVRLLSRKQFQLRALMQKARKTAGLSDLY
Summary of the method: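 Fluorescence polarization binding assay: Tsg101 binding domain (10 uM) mixed with compounds and FITC-labeled PTAP peptide (50 nM) in HEPES pH 7.5, 0.15 M NaCl, 0.01% Tween 20, EDTA, TCEP; 20 min at r.t.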

[2] = molecular target: ATPase family AAA domain-containing protein 5 (Homo sapiens) (UniProt Q96QE3); experiment: qHTS screen for small molecules that inhibit ELG1-dependent DNA repair in human embryonic kidney (HEK293T) cells expressing luciferase-tagged ELG1: Hit Confirmation using MMS Stimulated ELG1 (AID 624249); conditions: HEK293T luciferase-tagged ELG1 level; series mostly up to 46.1 µM; further: nearly all actives have a fitted effect of over 60% in size
Sequence of ATPase family AAA domain-containing protein 5 (Homo sapiens) (Q96QE3 whole entry, looked up, the tested form may be a part): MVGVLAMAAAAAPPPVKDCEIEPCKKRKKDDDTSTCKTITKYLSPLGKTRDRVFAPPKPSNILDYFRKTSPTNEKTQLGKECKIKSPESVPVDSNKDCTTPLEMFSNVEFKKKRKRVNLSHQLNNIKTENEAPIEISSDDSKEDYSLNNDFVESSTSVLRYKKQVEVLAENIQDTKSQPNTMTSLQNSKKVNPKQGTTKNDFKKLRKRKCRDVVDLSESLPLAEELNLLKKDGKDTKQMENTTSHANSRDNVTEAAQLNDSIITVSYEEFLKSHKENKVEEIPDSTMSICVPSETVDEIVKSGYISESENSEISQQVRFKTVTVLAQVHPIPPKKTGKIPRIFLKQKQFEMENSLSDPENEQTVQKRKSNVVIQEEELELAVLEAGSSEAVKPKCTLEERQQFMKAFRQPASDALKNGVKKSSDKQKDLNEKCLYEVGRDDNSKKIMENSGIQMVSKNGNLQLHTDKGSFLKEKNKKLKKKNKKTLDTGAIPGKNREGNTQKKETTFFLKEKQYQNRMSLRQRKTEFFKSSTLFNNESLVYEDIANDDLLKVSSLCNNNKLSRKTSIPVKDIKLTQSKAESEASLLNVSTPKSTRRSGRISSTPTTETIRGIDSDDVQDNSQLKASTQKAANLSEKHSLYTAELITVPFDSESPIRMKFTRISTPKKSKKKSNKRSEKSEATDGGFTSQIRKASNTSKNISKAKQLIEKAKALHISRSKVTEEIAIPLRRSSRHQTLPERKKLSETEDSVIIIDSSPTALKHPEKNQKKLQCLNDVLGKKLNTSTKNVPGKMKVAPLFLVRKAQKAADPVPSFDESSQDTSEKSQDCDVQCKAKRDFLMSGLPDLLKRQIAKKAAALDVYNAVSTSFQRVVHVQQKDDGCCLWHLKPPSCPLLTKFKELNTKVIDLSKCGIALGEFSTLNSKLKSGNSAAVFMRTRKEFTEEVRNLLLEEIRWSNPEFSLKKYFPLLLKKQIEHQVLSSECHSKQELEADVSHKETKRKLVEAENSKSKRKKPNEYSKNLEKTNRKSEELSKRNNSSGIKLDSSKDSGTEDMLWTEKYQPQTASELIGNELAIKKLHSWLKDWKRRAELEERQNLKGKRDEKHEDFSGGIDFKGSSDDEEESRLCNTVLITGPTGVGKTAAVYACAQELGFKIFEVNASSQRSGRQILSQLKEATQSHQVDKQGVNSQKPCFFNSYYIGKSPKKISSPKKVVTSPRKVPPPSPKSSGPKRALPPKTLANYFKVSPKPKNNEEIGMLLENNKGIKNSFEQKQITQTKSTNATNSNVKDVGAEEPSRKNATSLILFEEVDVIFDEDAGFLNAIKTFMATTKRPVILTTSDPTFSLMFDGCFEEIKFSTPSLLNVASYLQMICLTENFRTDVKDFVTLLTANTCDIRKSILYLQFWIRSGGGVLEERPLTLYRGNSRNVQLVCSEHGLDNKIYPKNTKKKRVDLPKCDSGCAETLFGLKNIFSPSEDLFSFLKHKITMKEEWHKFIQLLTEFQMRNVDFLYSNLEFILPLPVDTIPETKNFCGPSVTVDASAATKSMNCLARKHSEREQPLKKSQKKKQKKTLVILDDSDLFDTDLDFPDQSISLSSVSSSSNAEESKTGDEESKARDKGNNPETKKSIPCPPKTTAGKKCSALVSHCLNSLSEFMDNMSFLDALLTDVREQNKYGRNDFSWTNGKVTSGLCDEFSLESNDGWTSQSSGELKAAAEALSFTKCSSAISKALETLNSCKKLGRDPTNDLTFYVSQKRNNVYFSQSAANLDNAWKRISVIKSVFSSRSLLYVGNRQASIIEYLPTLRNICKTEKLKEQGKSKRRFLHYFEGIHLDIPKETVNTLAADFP
Summary of the method: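 Reporter gene format: suppression of MMS-induced ELG1-luciferase signal in HEK293T cells. MMS is present at 10 µM final, compound incubation lasts 16 h, and detection is by Amplight luciferase reagent.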
Potency means the concentration at half of the fitted maximal effect.

Row | SMILES | Potency [1] | Potency [2]
1 | O=C1c2cccc3c([N+](=O)[O-])ccc(c23)C(=O)N1c1ccc(Cl)cn1 | inactive | 
2 | COc1ccc(NC(=O)C2CCC(CNc3c(N4CCCCC4)c(=O)c3=O)CC2)c(OC)c1 (stereo unspecified) |  | inactive
3 | ClCc1nc2ccccc2n1Cc1ccccc1 | inactive | 
4 | O=C(NCc1cccc(F)c1)c1cccc2c1C(=O)c1ccc(N3CCCC3)cc1S2(=O)=O | inactive | 
5 | CCCCNc1c2c3c(cccc3n(C)c1=O)C(=O)c1ccccc1-2 | 5.8 µM (active) | 
6 | CCCCCCCCOc1ccc(C2OC34CCCCC3C(C#N)(C#N)C2(C#N)C(=N)O4)cc1 (stereo unspecified) | inactive | 
7 | O=c1cc2oc3cc(O)c(O)cc3c(-c3ccccc3O)c-2cc1O | 13 µM (active) | 
8 | CN1CCc2c(sc3c2C(=O)NC(c2ccccn2)N3)C1 (stereo unspecified) | 18.3 µM (active) | 
9 | Nc1ccc2c(c1)C/C(=C/c1ccco1)C2=O | inactive | 
10 | S=C(Nc1ccc(N2CCOCC2)cc1)Nc1ccc2nc(-c3ccco3)c(-c3ccco3)nc2c1 | 32.6 µM (active) | 
11 | O=C(OCCN1C(=O)c2cccc3c(N4CCOCC4)ccc(c23)C1=O)c1ccc(Cl)cc1 | 18.3 µM (active) | 
12 | Nc1cnccc1C(=O)O | 20.6 µM (active) | 
13 | CN(C)c1ccc(N=Cc2nc(-c3ccccc3)oc2O)cc1 | 18.3 µM (active) | 
14 | COc1ccc(OC)c(/C=C(\C#N)c2nc(-c3ccc(F)cc3)cs2)c1 | inactive | 
15 | Cc1cc(C)n2nc3nc4c(cc3c2n1)CCCC4 | inactive | 
16 | C#CCn1cc(C=C2C(=O)c3ccccc3C2=O)c2ccccc21 | inactive | 
17 | O=C(NCc1ccco1)c1cccc2c1C(=O)c1ccc(N3CCC(Cc4ccccc4)CC3)cc1S2(=O)=O | inactive | 
18 | COc1ccc(C2=CC(c3ccco3)n3ncnc3N2)cc1 (stereo unspecified) | inactive | 
19 | Nc1c(C(=O)O)sc2nc(-c3ccccc3)cc(-c3ccc(Cl)cc3)c12 | inactive | 
20 | CCOC(=O)c1c(C)oc2c1c(CN1CCN(C(=O)OCC)CC1)c(O)c1ccccc12 | inactive | 
21 | CCOC(=O)Cn1c(=O)c(-c2cc(Br)ccc2N)nc2ccccc21 | inactive | 
22 | CC(C)c1nnc(N2C(=O)C(O)=C(C(=O)c3cccs3)C2c2ccccc2)s1 (stereo unspecified) | 8.19 µM (active) | 
23 | Cc1ccc(C2C=C(c3ccc(Cl)cc3)Nc3nc(NS(=O)(=O)c4ccccc4)nn32)cc1 (stereo unspecified) | inactive | 
24 | COc1ccc(CNc2ncnc3ccccc23)cc1 |  | 1.58 µM (active)
25 | COc1ccc(-c2cc(C(=O)N3CC(C)CC(C)C3)c3ccccc3n2)cc1OC (stereo unspecified) | inactive | 
26 | CNc1c2cccc(C)c2nc2c(C(=O)NCCN(C)C)cccc12 | 16.3 µM (active) | 

Row | SMILES | Potency [1] | Potency [2]
27 | CC1=CC(=C(C#N)c2nc3ccccc3s2)C=C(C)N1CC1CCCO1 (stereo unspecified) | 16.3 µM (active) | 
28 | CCc1cc(C(=O)OC)c(NC(=O)CC2Nc3cc(C)c(C)cc3NC2=O)s1 (stereo unspecified) | inactive | 
29 | O=C1C=CC(=O)c2c(O)c(CO)c(CO)c(O)c21 | inactive | 
30 | Cc1ccc(C2C=C(c3ccccc3)Nc3nc(NS(C)(=O)=O)nn32)cc1 (stereo unspecified) | inactive | 
31 | CN1CCc2c(sc(NC(=O)CSc3ccc(F)cc3)c2-c2nc3ccccc3s2)C1 | inactive | 
32 | CC1CCc2cccc3c2N1c1cc(C#N)c(C#N)cc1O3 (stereo unspecified) | inactive | 
33 | CC(C)(CNC(=O)c1ccc(Cl)c(S(=O)(=O)N2CCc3ccccc3C2)c1)N1CCOCC1 |  | 1.58 µM (active)
34 | CCCN1CCCc2cc(CN)ccc21 | inactive | 
35 | CC(=O)c1cccc(-n2nnnc2SCC(=O)Nc2cc(C)on2)c1 | inactive | 
36 | Cc1ccc2nc(-c3ccco3)c(Nc3ccccc3)n2c1 | inactive | 
37 | COc1ccc(-c2onc3ccc(Br)cc23)cc1 | inactive | 
38 | O=C1CCCC2=C1Sc1ccc(Cl)cc1N2 | inactive | 
39 | NC(=O)c1ccccc1NCC(=O)c1ccc(F)cc1 | inactive | 
40 | O=[N+]([O-])c1ccc(-c2cn3nc(-c4ccccc4)c(-c4ccccc4)nc3n2)cc1 | inactive | 
41 | Cc1cc(=O)c2c([nH]1)c(C)cc1[nH]c(C)c(C)c12 | inactive | 
42 | COc1ccc(OC)c(NC(=O)CCN2CC(C)CC(C)C2)c1 (stereo unspecified) | inactive | 
43 | O=C(NCc1ccccc1Br)c1cccc2c1C(=O)c1ccc(N3CCC(Cc4ccccc4)CC3)cc1S2(=O)=O | inactive | 
44 | C/C(=N/NC(=O)c1ccncc1)c1cc2ccc(O)cc2oc1=O | 14.6 µM (active) | 
45 | Cc1ccc(C2C=C(c3ccccc3)Nc3nc(NS(=O)(=O)c4ccccc4)nn32)cc1 (stereo unspecified) | inactive | 
46 | CC(=O)Nc1ccc(N=Cc2c(O)ccc3ccccc23)cc1 | 29.1 µM (active) | 
47 | CC(OC(=O)c1c2c(nc3ccccc13)/C(=C\c1ccc3c(c1)OCO3)CCC2)C(=O)Nc1ccc(S(N)(=O)=O)cc1 (stereo unspecified) | 4.11 µM (active) | 
48 | Nc1cccc(N2C(=O)c3cccc4c(N)ccc(c34)C2=O)c1 | 4.11 µM (active) | 
49 | C1=C(c2ccc(-c3ccccc3)cc2)Nc2ncnn2C1c1ccco1 (stereo unspecified) | inactive | 
50 | Brc1ccc(C2=CC(c3ccco3)n3ncnc3N2)cc1 (stereo unspecified) | inactive | 
51 | COc1cc2c(cc1OC)-c1cc3ccc4c(c3c[n+]1CC2)OCO4 | 13 µM (active) | 
